TLR4-MyD88 BLA = blocks binding of human TLR4 to MyD88 | hit rate 0.18% among 200,000 | HeLa CL3-4 TLR4/MyD88 BLA complementation, FRET ratio | O00206+Q99836 | inhibition, % at 8.4 µM; in the data active means inhibition above about 25%
TMEM16A act = mouse TMEM16A channel activation, primary screen. hit rate 0.3% among 340,000. HEK293 TMEM16A/YFP-H148Q/I152L, iodide quench fluorescence; active compounds read low. AID 623877. Q8BHY3. B-score at 10 µM;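 active means fluorescence-ratio B-score plate-corrected deviation score at least 3 library SD below zero, with starting fluorescence score within 5 deviations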;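 further: channel opened by trigger with iodide after compound preincubation; score built on the fluorescence ratio of max minus min over baseline; more negative score means more quench and so TMEM16A activation or potentiation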
NOD2 RIPK2 PPI = blocks binding of human NOD2 to RIPK2; O43353; CHO BLA complementation NOD2-RIPK2, CCF4 ratio; inhibition, % at 4.98 µM; hit rate 0.38% among 360,000; AID 624267; in the data active means inhibition above about 21%
TLR9-MyD88 inh = TLR9-MyD88 interaction inhibition | Q9NR96+Q99836 | CHO BLA complementation TLR9-MyD88, CCF4 FRET ratio | inhibition, % at 4.98 µM | hit rate 0.21% among 340,000;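 active means inhibition above the mean over all tested compounds plus 3 SD, cut at about 21% in these data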
ANO1 block = mouse TMEM16A channel inhibition, primary screen | Q8BHY3 | HEK293 TMEM16A/YFP iodide influx fluorescence, ionomycin | normalized B-score (activity score, 25-100; higher = stronger inhibition) at 10 µM | hit rate 1.2% among 310,000 | AID 588511;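 active means ratio plate-corrected score three or more library SD toward inhibition, starting fluorescence score within five deviations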;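 further: score derived from kinetic fluorescence span divided by baseline fluorescence per well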
GRK2 inh = blocks RNA aptamer binding to human GRK2; bead flow cytometry, FAM-aptamer displacement from GRK2; inhibition of aptamer binding, % at 10 µM; hit rate 0.59% among 330,000; P25098;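 active means inhibition of aptamer binding above 40%, roughly 3 SD of noise, on plates passing a quality check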;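 further: median bead fluorescence of bound FAM aptamer so fluorescent compounds give negative values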
TMEM16A reconf = TMEM16A (mouse) chloride channel inhibition, re-confirmation | shares compounds with ANO1 block | inhibition, % at 10 µM | hit rate 39% among 2,300 | HEK293 TMEM16A/YFP-H148Q, iodide quench fluorescence; ionomycin added to raise cell calcium;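 active means mean duplicate percent inhibition, scaled so buffer wells are 0 and the reference blocker 100, over three buffer SD above buffer mean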
HEK293 Ca mobil = alters calcium mobilization in TMEM16A HEK293 cells, counter-screen; AID 652231; hit rate 2% among 2,300; TMEM16A/YFP HEK293, Fluo4 calcium mobilization; calcium response (% of ionomycin), % at 10 µM; shares compounds with ANO1 block;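 active means duplicate-averaged calcium signal over 20% of the ionomycin maximum, relative to buffer baseline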;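 further: each well's signal is peak minus trough fluorescence divided by its pre-addition baseline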
YFP-HEK293 quench = counter-screen for TMEM16A inhibitors: effect in parental YFP-HEK293 cells; iodide YFP quench, ionomycin; 2,300 tested, under 10 active; YFP ratio F(max-min)/F0 at 10 µM; shares compounds with ANO1 block; AID 652233;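 active means yellow fluorescent protein signal ratio exceeding the buffer control mean by over 5 SD of those controls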;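 further: ratio is mean of duplicate wells from kinetic YFP trace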
ClC-1 rat inh = blocks the rat ClC-1 voltage-dependent chloride channel; ratio percent, % at 10 µM; shares compounds with ANO1 block; 2,300 tested, under 10 active; CHO ClC-1-YFP, iodide influx fluorescence quench; iodide control reads 0, buffer control 100;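 active means duplicate-mean ratio percent above the mean of iodide-only control wells, which defines zero, plus 5 of their SD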;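 further: higher percent means stronger block of ClC-1 iodide influx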
Each line names hits and unclear results; the compound was inactive in the other large screens (follow-up assays come after a bar, where shown). Only some compounds are listed: those with a hit (about 2.2% of all), similar ones and a draw of the others.

CC1CCC(NC(=O)CCS(=O)(=O)c2ccc3c(c2)NC(=O)CS3)CC1 (centres undefined)	ANO1 block 25 (no result: TLR4-MyD88 BLA) | TMEM16A reconf inactive | HEK293 Ca mobil inactive | YFP-HEK293 quench inactive | ClC-1 rat inh inactive
NNC(=O)CCN(Cc1ccco1)S(=O)(=O)c1ccc(Cl)cc1	none (no result: TLR4-MyD88 BLA)
O=C(c1ccc(Cl)cc1)C1CCCN(Cc2cnn(-c3ccccc3)c2)C1 (centres undefined)	ANO1 block 100 | TMEM16A reconf 33% | HEK293 Ca mobil inactive | YFP-HEK293 quench inactive | ClC-1 rat inh inactive
Nc1nc2c(nc(SCc3ccccc3Br)n2C2OC(CO)C(O)C2O)c(=O)[nH]1 (centres undefined)	none
Cc1cc(C)c(C#N)c(SCC2COc3ccccc3O2)n1 (centres undefined)	ANO1 block 100 | TMEM16A reconf inactive | HEK293 Ca mobil inactive | YFP-HEK293 quench inactive | ClC-1 rat inh inactive
O=C(CCCNC(=O)c1ccc(Cl)cc1)NCc1ccccc1F	none (no result: TLR4-MyD88 BLA)
Cc1cc(N2CCOCC2)cc(C)[n+]1[O-]	ANO1 block 25 | TMEM16A reconf inactive | HEK293 Ca mobil inactive | YFP-HEK293 quench inactive | ClC-1 rat inh inactive
COc1ccc(S(=O)(=O)Nc2ccccc2C(=O)NCc2ccco2)cc1	none
CSc1nc2ccc(NS(=O)(=O)c3ccc(Cl)s3)cc2s1	ANO1 block 100 | TMEM16A reconf 32% | HEK293 Ca mobil inactive | YFP-HEK293 quench inactive | ClC-1 rat inh inactive
O=C(Nc1ccc(S(=O)(=O)N2CCCC2)cc1)C1CCCCC1	none (no result: TLR4-MyD88 BLA)
COCCNC(=O)c1c(NC(=O)c2nc(SC)ncc2Cl)sc2c1CCCC2	none | TMEM16A reconf 24% | HEK293 Ca mobil inactive | YFP-HEK293 quench inactive | ClC-1 rat inh inactive
CCN(c1ccccc1)S(=O)(=O)c1cc(NC(=O)Nc2ccccc2C#N)ccc1Cl	ANO1 block 25 | TMEM16A reconf inactive | HEK293 Ca mobil inactive | YFP-HEK293 quench inactive | ClC-1 rat inh inactive
CC(=O)c1ccc(NC(=S)NC(C)CCc2ccccc2)cc1 (centres undefined)	ANO1 block 25 | TMEM16A reconf inactive | HEK293 Ca mobil inactive | YFP-HEK293 quench inactive | ClC-1 rat inh inactive
O=C(O)[C@H]1CCCC[C@H]1C(=O)Nc1ccc(S(=O)(=O)N2CCOCC2)cc1	none (no result: TLR4-MyD88 BLA)
C=CCNc1ncnc2c1ncn2[C@H]1CN(Cc2cccc3ccccc23)C[C@@H](CO)O1	none (no result: TLR4-MyD88 BLA, TMEM16A act, TLR9-MyD88 inh, ANO1 block, GRK2 inh)
Cc1ccn(C(=O)c2ccc(NC(=O)C3CC3)cc2)n1	none
COc1ccc(OC)c(C2Nc3ccccc3NC3=C2C(=O)CC(C)(C)C3)c1 (centres undefined)	none (no result: TLR4-MyD88 BLA)
Cc1ccc2nc(SCc3nc4c(cnn4-c4ccccc4)c(=O)[nH]3)[nH]c2c1	ANO1 block 25 | TMEM16A reconf inactive | HEK293 Ca mobil inactive | YFP-HEK293 quench inactive | ClC-1 rat inh inactive
O=C1CC(=C2c3ccccc3-c3ccccc32)C(=O)N1CCN1CCN(c2cccc(Cl)c2)CC1	none
COC(=O)c1cc(NC(=O)C(C)c2ccc(CC(C)C)cc2)ccc1O (centres undefined)	ANO1 block 25 (no result: TLR9-MyD88 inh) | TMEM16A reconf 21.5% | HEK293 Ca mobil inactive | YFP-HEK293 quench inactive | ClC-1 rat inh inactive
S=C(NCCSCc1ccc(Cl)cc1Cl)Nc1ccccc1	ANO1 block 100 | TMEM16A reconf 23% | HEK293 Ca mobil inactive | YFP-HEK293 quench inactive | ClC-1 rat inh inactive
Nn1c(-c2cccs2)nc2sc3c(c2c1=O)CCCC3	ANO1 block 25 | TMEM16A reconf 29.5% | HEK293 Ca mobil inactive | YFP-HEK293 quench inactive | ClC-1 rat inh inactive
O=C(Nc1ccc(F)cc1F)N1CCCN(c2ccc(C(F)(F)F)cn2)CC1	ANO1 block 25 (no result: TLR4-MyD88 BLA) | TMEM16A reconf 18% | HEK293 Ca mobil inactive | YFP-HEK293 quench inactive | ClC-1 rat inh inactive
COC(=O)COc1cccc(-n2cnnn2)c1	none
COCCN1Cc2cccc(C(=O)NCC3CCN(CC(C)C)C3)c2C1=O (centres undefined)	none
COC(=O)C1=C(O)/C(=C\c2ccc(CNS(=O)(=O)c3ccc(Cl)cc3)o2)N=C1C	none
CCOC(=O)N1CCC(N2Cc3cccc(C(=O)NCC4CCN(CC(C)C)C4)c3C2=O)CC1 (centres undefined)	ANO1 block 100 | TMEM16A reconf inactive | HEK293 Ca mobil inactive | YFP-HEK293 quench inactive | ClC-1 rat inh inactive
COCCSc1nnc(NC(=O)CS(=O)(=O)c2ccc(C)cc2)s1	none (no result: TLR4-MyD88 BLA)
COc1cccc2sc(Nc3nnc(-c4ccccc4Cl)o3)nc12	none
CCCc1cc(=O)[nH]c(SCC(=O)Nc2cc(S(=O)(=O)N(CC)c3ccccc3)ccc2Cl)n1	none (no result: TLR4-MyD88 BLA, ANO1 block)
COc1ccc(CCN2C(=O)CSC2=Nc2ccc(C(C)C)cc2)cc1OC	ANO1 block 100 (no result: TLR4-MyD88 BLA, TLR9-MyD88 inh) | TMEM16A reconf 53.0% | HEK293 Ca mobil inactive | YFP-HEK293 quench inactive | ClC-1 rat inh inactive
CCN(CC(=O)NC(C)(C)C)C(=O)c1ccc2c(c1)S(=O)(=O)c1ccccc1C2=O	none
O=C1CCCc2cc3c(cc21)CC1(C3)Cc2cc3c(cc2C1)C(=O)CCC3	ANO1 block 25 (no result: TLR4-MyD88 BLA) | TMEM16A reconf 20.0% | HEK293 Ca mobil inactive | YFP-HEK293 quench inactive | ClC-1 rat inh inactive
O=C(CC1COc2ccccc2O1)NCc1ccccc1 (centres undefined)	none
O=c1cc(CSc2nc3ccccc3[nH]2)c2ccccc2[nH]1	none
C[C@@H](NC(=O)c1nc[nH]c1C(=O)NC1CCN(C(=O)OC(C)(C)C)CC1)c1ccccc1	none (no result: TLR4-MyD88 BLA, ANO1 block)
O=C(CSc1ncnc2ccccc12)c1ccc2c(c1)OCCO2	ANO1 block 25 | TMEM16A reconf 39.0% | HEK293 Ca mobil inactive | YFP-HEK293 quench inactive | ClC-1 rat inh inactive
COc1ccccc1N1CCN(CCCN=C2CC(=O)N(C)C(=O)N2C)CC1	none (no result: TLR4-MyD88 BLA, ANO1 block)
